Source: PubChem BioAssay (EPA / NIEHS)
Records with an inconclusive call do not appear. Some compounds were tested as several samples or in several runs, with calls that do not always agree. Calls of active or inactive are those of the source. How the source made its calls: active means hit-call score of the fitted dose curve at least 0.9, where 1 is the maximum; inconclusive means response in the unintended direction; inactive means score below 0.9.

Experiment: TOX21_p53_BLA_p3_viability: Viability Assessment in the Tox21 HCT-116 p53 Agonism Beta-lactamase Assay, Phase 3 (AID 2283593);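 further: cells exposed to compound for 16 h before reading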
Excerpt: TOX21_p53_BLA_p3 is a cell-based, single-readout assay that uses HCT116, a human intestinal cell line, […] in a 1536-well plate.TOX21_p53_BLA_p3_viability is an assay readout measuring cellular ATP content and detected with CellTiter-Glo Luciferase-coupled ATP quantitation.TOX21_p53_BLA_p3_viability used a type of viability reporter where loss-of-signal activity can be used to understand changes in the cell viability. Furthermore, this assay endpoint can be referred to as a secondary readout, because this assay has produced multiple assay endpoints where this one serves a viability function. To generalize the intended target to other relatable targets, this assay endpoint is annotated to the cell cycle intended target family, where the subfamily is cytotoxicity.
Thawing Method: Place 14 mL of pre-warmed thaw medium into a 15 mL of conical tub. Remove the vial of cells to be thawed from liquid nitrogen and thaw rapidly by placing at 37C in a water bath with gentle agitation for 1-2 minutes. Decontaminate the vial by wiping with 70% ethanol before opening in a biological safety cabinet. Transfer the vial contents drop-wise into 14 mL of thaw medium in a sterile 15-mL conical tub. Centrifuge cells at 900 rpm for 4 minutes and resuspend in thaw medium. Transfer contents to the T75 tissue culture flask containing Thaw Medium and place flask in a humidified 37C/5% CO2 incubator. Switch to growth medium at first passage.Propagation Method: Aspirate medium, rinse once in DPBS, add 0.25% Trypsin/EDTA and swirl to coat the cell evenly. Add an equal volume of Growth Medium to inactivate Trypsin after 2-3 minutes incubation at 37C. Centrifuge cells at 900 rpm for 4 minutes and resuspend in growth medium. Cell should be passage or fed at least twice a week.Assay Protocol: Harvest cells from culture in growth medium and resuspend in assay medium. 2.2 Dispense 4000 cells/5 uL/well into 1536-well black/clear bottom plates using a Multidrop dispenser. After the cells were incubated at 37C for 5 hours, 23 nL of compounds dissolved in DMSO were transferred to the assay plate by a PinTool resulting in a 217-fold dilution. Incubate the plates for 16 hours at 37C, 5% CO2. Add 1 uL of 6X LiveBLAzer FRET B/G (CCF4-AM) Substrate Mixture to each well using a BioRAPTR dispenser and incubate the plates at room temperature for 2 hours. Measure fluorescence intensity at 460 and 530 nm emission and 405 nm excitation by an Envision detector. Data is expressed as the ratio of 460nm/530nm emissions. Add 4 uL of Cell-titer Glo to each well using BioRAPTR and incubate the plates at room temperature for […]. For cell viability readout that measures cytotoxicity, 4 ul/well of CellTiter-Glo reagent was added into the assay plates using a Flying Reagent Dispenser. After 30 min incubation at room temperature, the luminescence intensity in the plates was measured using a ViewLux plate reader.

Structure (SMILES)	outcome	AC50
CC(C)(O)c1coc(S(=O)(=O)NC(=O)Nc2c3c(cc4c2CCC4)CCC3)c1	inactive	–
CC(C)c1cccc(C(C)C)c1N1C(=O)c2ccc(O)cc2C1=O	–	74.9 µM (active)
CC(C)CCCCCCCOC(=O)CCCCC(=O)OCCCCCCCC(C)C	inactive	–
Nc1ccc(Nc2ccccc2)cc1	inactive	–
CCc1cc(SCc2sc(-c3ccc(C(F)(F)F)cc3)nc2CN2CCN(c3ccc(OC)cc3)CC2)ccc1OCC(=O)O	–	17.2 µM (active)
O=C1CCC(N2C(=O)c3ccccc3C2=O)C(=O)N1 (stereo not given)	inactive	–
Oc1ccc2c(c1)-c1ccccc1C2	inactive	–
O=P(OC(CCl)CCl)(OC(CCl)CCl)OC(CCl)CCl	inactive	–
CCCCCCCCO	inactive	–
CC(C)=CCC/C(C)=C/CO	inactive	–
O=C(O)c1cccc(N(Cc2cccnc2)c2ccc(OC(F)F)c(OC(F)F)c2)c1	inactive	–
C=CCCCCCCCCC(=O)O	inactive	–
O=c1n(CC2CO2)c(=O)n(CC2CO2)c(=O)n1CC1CO1 (stereo not given)	inactive	74.3 µM (active)
CCCN(C1CCN(C(=O)C2CCNCC2)CC1)[C@@H]1CCc2ccc(OC)cc2C1	inactive	–
Nc1cccc(N)c1	inactive	–
CC(=O)OCCC(C)C	inactive	–
CCOC(=O)CC(CC(=O)OCC)(OC(C)=O)C(=O)OCC	inactive	–
O=C1CCCCCN1	inactive	–

Structure (SMILES)	outcome	AC50
CC[C@H]1OC(=O)[C@H](C)[C@@H](O[C@H]2C[C@@](C)(OC)[C@@H](O)[C@H](C)O2)[C@H](C)[C@@H](O[C@@H]2O[C@H](C)C[C@H](N(C)C)[C@H]2O)[C@](C)(O)C[C@@H](C)C(=O)[C@H](C)[C@@H](O)[C@]1(C)O	inactive	–
Cn1cnc([N+](=O)[O-])c1Sc1ncnc2nc[nH]c12	inactive	4.91 µM (active)
Cn1c(=O)cc(Oc2ccc(F)cc2F)c2cnc(NCC(C)(C)O)nc21	inactive	–
Cc1ccc(S(=O)(=O)O)cc1C	inactive	–
COCCOc1cc2cc(C(=O)NC3CCN(C(C)C)CC3)n(CC(=O)Nc3ccc(Cl)cn3)c2cn1	inactive	–
C[C@](N)(Cc1ccc(O)c(O)c1)C(=O)O	inactive	–
CC(C)CCO	inactive	–
C1N2CN3CN1CN(C2)C3	inactive	–
CCOc1cccc(-n2cc(C(=O)N3CCN(c4cc(C(=O)O)c5ccccc5c4)CC3)nc2-c2ccc(C)cc2)c1	–	28.6 µM (active)
CCCCCCc1ccc(O)cc1O	inactive	67.1 µM (active)
O=C(OC[C@H]1O[C@@H](OC(=O)c2cc(O)c(O)c(OC(=O)c3cc(O)c(O)c(O)c3)c2)[C@H](OC(=O)c2cc(O)c(O)c(OC(=O)c3cc(O)c(O)c(O)c3)c2)[C@@H](OC(=O)c2cc(O)c(O)c(OC(=O)c3cc(O)c(O)c(O)c3)c2)[C@@H]1OC(=O)c1cc(O)c(O)c(OC(=O)c2cc(O)c(O)c(O)c2)c1)c1cc(O)c(O)c(OC(=O)c2cc(O)c(O)c(O)c2)c1	inactive	6.6 µM (active)
COc1ccc2sc(C(=O)Nc3nnn[nH]3)c(OC(C)C)c2c1	–	17.8 µM (active)
CC(C)=CCCC(C)=CC=O	inactive	–
COc1ccc(/C=C/S(=O)(=O)NC(=O)c2ccc(C)cc2Cl)cc1	inactive	–
Fc1ccccc1[C@@H](F)COC1CCC(Nc2ncnc3[nH]ncc23)CC1 (stereo not given in full)	inactive	–
COC(=O)c1ccccc1O	inactive	–
Cc1[nH]cnc1C[C@H]1CCc2c(C)c3ccccc3n2C1=O	inactive	–
CC(=O)OC[C@H]1O[C@@](COC(C)=O)(O[C@H]2O[C@H](COC(C)=O)[C@@H](OC(C)=O)[C@H](OC(C)=O)[C@H]2OC(C)=O)[C@@H](OC(C)=O)[C@@H]1OC(C)=O	inactive	–
